Screening results deposited in PubChem BioAssay by National Center for Advancing Translational Sciences (NCATS).
Only some compounds are listed: those with a hit (about 2.5% of all), similar ones and a draw of the others.
D2 ag-1 – human D2 receptor agonism in beta-arrestin assay. P14416. DiscoveRx PathHunter D2 beta-arrestin, luminescence, 90 min; 100% = 57 uM dopamine signal. activation, % (test concentration not listed). hit rate 0.084% among 360,000; in the data active means activation above about 40%; inconclusive means between about 15% and that limit
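DiscoveRx PathHunter D2 beta-arrestin cells (2,100/well) attached overnight, then compound-stimulated 90 min at 37 C in HBSS/10 mM HEPES/0.1% Tween-20 buffer; beta-galactosidase complementation read by luminescence after 1 h at ambient temperature. Dopamine 57 uM final (EC100) as control.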
D2 PAM-1 – human D2 receptor positive allosteric modulation | P14416 | DiscoveRx D2 beta-arrestin cells, luminescence, 90 min; 100% = 57 uM dopamine signal | potentiation, % (no concentration beside the values) | hit rate 0.23% among 360,000 | AID 624464; in the data active means potentiation above about 50%; inconclusive means mostly about 30% to 49%
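D2 cells co-treated with compound plus 50 nM dopamine (EC20) for 90 min at 37 deg C to detect potentiation. Beta-arrestin recruitment was read as enzyme-fragment luminescence after 1 h at ambient temperature. Full response was set by 57 uM dopamine.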
D2 ag-2 – D2 dopamine receptor (human) agonism; P14416; HEK293 T-REx D2 cells, calcium flux agonist mode; activation, % at 2 µM; hit rate 0.53% among 340,000; AID 485358;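 active means activation over 3 SD above normal in the single-dose calcium agonist read, cut at about 30% in these data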; further: 0% is about no effect
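In this primary screen, compounds producing a positive calcium signal within 180 s of addition to tetracycline-induced, force-coupled HEK293 Trex D2 cells are flagged; cells are dye-loaded with a no-wash calcium kit beforehand.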
D2 antag – antagonizes the human D2 dopamine receptor; hit rate 2% among 340,000; P14416; inhibition, % at 10 µM; HEK293 TREx D2 cells, calcium flux, dopamine EC80; in the data active means inhibition above about 30%; inactive means below that, where a call was filed; further: 0% is about no effect
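Read-out: kinetic calcium fluorescence (1 cycle/s) in inducible HEK293 T-REx D2 cells after an EC80 dopamine addition that followed 180 s compound preincubation. Loss of the dopamine response indicates antagonism.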
D2 PAM-2 – positively modulates the human D2 dopamine receptor allosterically; P14416; HEK293 T-REx D2, calcium flux, EC20 dopamine potentiation; potentiation, % at 10 µM; hit rate 0.34% among 340,000; AID 485347;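 active means potentiation over 3 SD above the plate norm, cut at about 30% in these data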; further: 0% is about no effect
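Calcium flux readout, no-wash dye, 1 read/s. Inducible HEK293 Trex D2 line, overnight 30 C. Compound alone 180 s (agonist flags), then EC20 dopamine, another 180 s to score potentiation.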
Apoferritin bind – candidate novel general anesthetic via apoferritin binding; P02791; Potency, µM (top dose mostly 77.5 µM), without a hit: at the highest dose activity change, negative = displacement, most hits filed as inhibitors; AID 485281; apoferritin/1-aminoanthracene competitive binding, fluorescence; hit rate 0.074% among 350,000; further: potency means the concentration at half of the fitted maximal effect; on the % scale 0 is the no-effect control and ±100 the full control effect; nearly all actives have a fitted effect of over 20% in size
Target sequence (P02791 2-175 limits assumed): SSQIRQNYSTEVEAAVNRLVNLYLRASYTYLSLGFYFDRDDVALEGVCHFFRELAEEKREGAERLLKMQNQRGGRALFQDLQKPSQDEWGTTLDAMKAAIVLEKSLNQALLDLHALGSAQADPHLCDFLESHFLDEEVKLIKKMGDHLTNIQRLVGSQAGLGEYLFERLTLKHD
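Concentration-response curves derived by four-parameter Hill fitting of normalized fluorescence, where compounds displaced 1-AMA from 10 uM horse apoferritin following a brief 10 min room-temperature incubation; propofol titration acted as positive control.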
D3 arrestin ag – confirmation of human D3 dopamine receptor agonists, beta-arrestin | AID 720506 | hit rate 4% among 2,300 | shares compounds with D2 ag-2 | Potency, µM (titrated, usually from 76.9 µM), for the others: at the top dose activation, usual class: activators | DiscoveRx D3 beta-arrestin cells, luminescence, 90 min;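 further: potency means the concentration at half of the fitted maximal effect; 100% = dopamine control response; nearly all actives have a fitted effect of over 70% in size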
Target sequence (P35462 whole entry, looked up): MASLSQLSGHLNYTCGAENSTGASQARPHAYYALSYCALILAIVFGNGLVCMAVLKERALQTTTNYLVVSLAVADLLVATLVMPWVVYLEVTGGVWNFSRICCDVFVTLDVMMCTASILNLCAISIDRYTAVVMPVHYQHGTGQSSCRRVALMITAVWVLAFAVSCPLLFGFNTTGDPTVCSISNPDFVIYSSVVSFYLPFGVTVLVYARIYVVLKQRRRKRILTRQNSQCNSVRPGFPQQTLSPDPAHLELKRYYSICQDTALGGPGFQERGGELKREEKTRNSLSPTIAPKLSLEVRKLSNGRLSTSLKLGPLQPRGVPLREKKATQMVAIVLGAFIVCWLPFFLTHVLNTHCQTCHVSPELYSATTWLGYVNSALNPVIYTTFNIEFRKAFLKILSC
D2 ag-3 – activates human D2 dopamine receptor in D3 counterscreen; shares compounds with D2 ag-2; DiscoveRx PathHunter D2 beta-arrestin, luminescence, 90 min; response scale: percent relative to full dopamine signal; Potency, µM (series often up to 76.9 µM), inactives show top-dose activation, hits mostly activators; hit rate 5.9% among 2,300; AID 720507; further: potency means the concentration at half of the fitted maximal effect; % of control where 0% means no effect; nearly all actives have a fitted effect of over 70% in size
Starred values were filed as active, the others as inactive; ? = inconclusive; · = not tested or not shown; ! = not confirmed by another sample. Unless noted, the call rests on the fitted dose curve; in most records, active means well fitted curve in the direction sought with a large enough effect; inconclusive means small, poorly fitted or top-dose-only effect, or another doubt; inactive means no such curve, though single readings can be large; an effect the other way counts as inactive or inconclusive.

SMILES	D2 ag-1	D2 PAM-1	D2 ag-2	D2 antag	D2 PAM-2	Apoferritin bind	others
O=C(N/N=C/c1c(O)n(-c2cccc3ccccc23)c(=O)[nH]c1=O)c1ccncc1	5	-5	-2	-8	-9	8%
COc1ccc(OCC(=O)N2CCN(Cc3ccc(SC)cc3)CC2)cc1	-2	0	0	46*	34*!	-17%
Cc1ccc(OCC(=O)N2CCN(Cc3ccc([N+](=O)[O-])cc3)CC2)cc1	-5	-13	1	15	-3	2%
CN1C[C@H](CO)C=C2c3cccc4[nH]cc(c34)C[C@H]21	69*	8	0	-9	1	-4%
Cc1ccc(/C=C2/C(=O)NC(=O)N(CCc3ccc(F)cc3)C2=O)o1	-4	-2	1	-16	-7	-20%
CCNCC(O)c1cccc(O)c1 (centres undefined)	-3	3	36*	32*	-15	-3%	D3 arrestin ag=?;D2 ag-3=?
Cc1cc(=O)oc2cc(OCC(=O)N3C[C@H]4C[C@@H](C3)c3cccc(=O)n3C4)ccc12	-1	9	1	-12	-1	-7%
COc1ccc(-n2nnnc2C(c2ccccc2OC(F)(F)F)N2CCC(n3c(=O)[nH]c4ccccc43)CC2)cc1 (centres undefined)	6	4	·	·	·	·
OC(CN1CC=C(c2ccccc2)CC1)c1ccccc1 (centres undefined)	3	-11	77*	75*	-31	-13%	D3 arrestin ag=?;D2 ag-3=?
O=[N+]([O-])c1ccc(CN2CC=C(c3ccccc3)CC2)cc1	-1	-21	78*	89*	-50	-8%	D3 arrestin ag=5%;D2 ag-3=10%
C1=C(c2ccccc2)CCNC1	-2	-9	40*	43*	-29	-1%	D3 arrestin ag=-9%;D2 ag-3=1%
O=C(CN1CC=C(c2ccccc2)CC1)Nc1c(Cl)cccc1Cl	-4	-29	27	7	-23	6%
COC(=O)C1=C(c2ccccc2OCc2ccccc2)C[C@@H]2CC[C@H]1N2C(=O)NCc1ccc(N(C)C)cc1	-1	-8	-1	6	-7	·
CCC1(C)OC(c2ccccc2)=C/C(=C/C=C2C(=O)NC(=O)NC2=O)O1 (centres undefined)	0	-15	15	43*	-9	-16%
O=C(NCC1=C(c2cccc3ccccc23)C[C@@H]2CC[C@H]1N2Cc1ccco1)c1cccnc1	-8	-6	·	·	·	·
CN1CCN(c2ccc(C(N)=O)cc2N)CC1	-3	12	1	-3	8	-14%
Cc1[nH]c2c(Cl)cccc2c1CCN	5	-32	24	41*	-32	0%	D3 arrestin ag=3%;D2 ag-3=8%
Oc1cc2c(cc1O)[C@H]1c3ccccc3CN[C@@H]1CC2	·	·	84*	92*	-25	-3%
CCCCC1(CCO)C(=O)NC(=S)NC1=O	-3	-8	·	·	·	·
CN1CCC(OC(=O)Cc2ccccc2)CC1	-1	-6	1	-5	12	-2%
CCCCc1ccc2[nH]cc(CCN)c2c1	15	-13	44*	14	-20	-19%	D3 arrestin ag=-3%;D2 ag-3=?
O=C1NC(=O)[C@]2(Cc3ccccc3N3CCN(c4ccccc4)CC32)C(=O)N1Cc1ccccc1 (some centres undefined)	?	9	35*	40*	-18	?
CC(C)CC(C)N (centres undefined)	4	-12	0	6	-11	·	D3 arrestin ag=-4%;D2 ag-3=-3%
O=C1NC(=S)N(c2ccc(Br)cc2)C(=O)/C1=C/N1CCN(C(=O)c2ccco2)CC1	-4	-39	27	11	-10	-16%	D3 arrestin ag=-4%;D2 ag-3=-2%
O=[N+]([O-])c1cccc(O)c1	-3	-4	0	36*	11	·	D3 arrestin ag=-4%;D2 ag-3=0%
SMILES	D2 ag-1	D2 PAM-1	D2 ag-2	D2 antag	D2 PAM-2	Apoferritin bind	others
Cc1ccccc1-c1nc(CS(=O)CC(=O)N2CCN(c3cc(Cl)ccc3C)CC2)c(C)o1 (centres undefined)	·	·	1	·	8	53%
COc1ccc2c(c1)C1OCCNC1CC2 (centres undefined)	1	-11	·	·	·	·
O=C(CCN1C(=O)COc2ccccc21)N1CCC2(CC1)OCCO2	1	0	56*	0	-19	-3%	D3 arrestin ag=-8%;D2 ag-3=-4%
COc1ccc2[nH]cc(C3=CCNCC3)c2c1	·	·	·	·	·	-3%
C[C@H]1CC[C@@]2(C)[C@@H](CC[C@@H]3[C@@H]2CC[C@]2(C)[C@@H](O)CC[C@@H]32)C1	-1	-10	-1	69*	-15	-12%	D3 arrestin ag=4%;D2 ag-3=-2%
COC(=O)C1=C(c2ccccc2OCc2ccccc2)C[C@@H]2CC[C@H]1N2C(=O)NCc1ccc(OC)c(OC)c1	-2	-1	0	8	6	·	D3 arrestin ag=-1%;D2 ag-3=-1%
CCOc1ccc(/C=C/C(=O)C(C(N)=O)=C2SCCS2)cc1	-1	-9	-1	3	11	7%
C=CCN1CCc2cccc3c2[C@H]1Cc1ccc(O)c(O)c1-3	219*	114*	88*	89*	-20	-12%	D3 arrestin ag=0.02µM*;D2 ag-3=0.045µM*
Cc1cccc(N=C2c3cc([N+](=O)[O-])ccc3-c3c2cc([N+](=O)[O-])cc3[N+](=O)[O-])c1	10	109*	·	·	·	·
COC(=O)C1=C(c2ccc(OCc3ccccc3)cc2)C[C@@H]2CC[C@H]1N2C(=O)NC1CCN(Cc2ccccc2)CC1	2	-103	-1	70*	-11	·
COc1ccc(Br)cc1C1SCC(=O)Nc2c1c(C)nn2-c1ccccc1C (centres undefined)	·	·	·	·	-5	?
CCOc1ccc(N2C(=O)NC(=O)/C(=C\c3ccc(N4CCOCC4)cc3C)C2=O)cc1	2	10	55*	6	-17	-8%	D3 arrestin ag=1%;D2 ag-3=1%
Cc1ccccc1OCCN=Cc1c(O)n(C)c(=O)n(C)c1=O	-1	2	1	6	-5	6%
CCOC(=O)[C@]12Cc3cc(C)ccc3[C@H]1N(Cc1ccccc1)C(=O)c1ccccc12	4	5	·	·	·	·
COc1cc2c(cc1OC)-c1c3c(cc4c1[C@@H](C2)N(C)CC4)OCO3	5	-26	0	4	-11	-3%
CC(C)C[C@H]1C(=O)N2CCCC2[C@]2(O)O[C@](NC(=O)[C@@H]3C=C4c5cccc6[nH]cc(c56)CC4N(C)C3)(C(C)C)C(=O)N12 (some centres undefined)	122*	54*	73*	78*	-28	-2%	D3 arrestin ag=?;D2 ag-3=0.28µM*
COC(=O)C1=Nc2ccccc2/C1=C\c1c(O)n(-c2ccc(Br)cc2)c(=O)[nH]c1=O	0	-24	-1	-6	3	-10%
COc1cccc(N(C(C)=O)C2=NCCCS2)c1	-1	1	-1	-2	1	-8%
